Assay outcomes as filed in PubChem.
Most compounds without a hit are left out; they make up all but 11% or so of the library.
FLuc inh-1: Photinus pyralis luciferase inhibition; P08659; purified P. pyralis luciferase, luminescence, biochemical; Potency, µM (titrated, usually from 115 µM), hits mostly inhibitors; 76,000 tested, 2.5% active; note: % is set by controls: 0 for no effect and ±100 for the full control effect; nearly all actives have a fitted effect of over 65% in size
Target sequence (P08659 whole entry, looked up): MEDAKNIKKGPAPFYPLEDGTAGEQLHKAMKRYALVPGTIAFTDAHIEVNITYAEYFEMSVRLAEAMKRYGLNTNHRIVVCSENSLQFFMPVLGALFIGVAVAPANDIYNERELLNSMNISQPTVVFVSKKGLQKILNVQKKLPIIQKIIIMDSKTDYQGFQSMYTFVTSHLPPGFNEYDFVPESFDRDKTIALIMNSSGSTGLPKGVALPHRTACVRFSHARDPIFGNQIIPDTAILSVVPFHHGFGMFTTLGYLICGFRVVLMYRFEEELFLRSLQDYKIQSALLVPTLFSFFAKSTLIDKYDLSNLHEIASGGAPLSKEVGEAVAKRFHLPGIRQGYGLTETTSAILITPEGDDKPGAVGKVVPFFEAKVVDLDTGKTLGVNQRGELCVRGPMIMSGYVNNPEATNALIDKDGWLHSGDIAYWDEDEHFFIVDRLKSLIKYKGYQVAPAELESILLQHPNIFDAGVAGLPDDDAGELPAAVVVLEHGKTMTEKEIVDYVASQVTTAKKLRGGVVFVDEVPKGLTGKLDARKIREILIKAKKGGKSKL
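Purified 10nM P. pyralis luciferase with 10uM D-luciferin and 10uM ATP in 50mM Tris acetate pH 7.5, 10mM Mg acetate, 0.01% Tween-20, 0.05% BSA. qHTS titration; luminescence read by CCD imager.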
NPR1 antag: blocks ANP-stimulated signaling of human Npr1 receptor. P16066. HEK293 hNpr1 GloSensor cGMP, ANP-stimulated luminescence. Potency, µM (doses to about 46.3 µM), without a hit: at the top dose activity change, negative = inhibition, most hits filed as inhibitors. 76,000 tested, 1.6% active; calls by dose curve; note: % is set by controls: 0 for no effect and ±100 for the full control effect; nearly all actives have a fitted effect of over 60% in size
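HEK293 cells stably expressing human Npr1 and cGMP GloSensor pGS-40F, loaded 2 h with 2% GloSensor reagent, given compound 30 min at room temperature. Luminescence read before and 20 min after 0.1 nM hNppA.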
3T3 cytotox: cytotoxic compounds in NIH 3T3 cells | NIH 3T3 viability, CellTiter-Glo ATP luminescence, 48-72 h | Potency, µM (doses to about 96.7 µM), inactives show at the top dose activity change, negative = cytotoxicity, most hits filed as inhibitors | 94,000 tested, 4.3% active | AID 1345082; note: % is set by controls: 0 for no effect and ±100 for the full control effect; nearly all actives have a fitted effect of over 55% in size
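First NIH 3T3 cells are plated at 400 cells/well; next compound is pinned in; then plates incubate 48 or 72 hr at 37 °C; finally CellTiter-Glo is added and luminescence read after 10 min.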
HEK cytotox: HEK 293 cell cytotoxicity | HEK 293 viability, ATP luminescence (CellTiter-Glo), 48-72 h | Potency, µM (series often up to 115 µM), for the others: at the highest dose activity change, negative = cytotoxicity, hits mostly inhibitors | 94,000 tested, 6.6% active; note: % is set by controls: 0 for no effect and ±100 for the full control effect; nearly all actives have a fitted effect of over 60% in size
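Luminescence from cellular ATP, measured with CellTiter-Glo, indicates HEK 293 viability. Cells plated at 250 cells/well are treated with compound for 48 or 72 hr at 37 degree Celsius before reagent addition.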
FLuc SDR no ATP: stabilizes firefly luciferase without ATP; shares compounds with FLuc inh-1; Purified FLuc-C-HiBiT, Nano-Glo HiBiT luminescence, no ATP; Potency, µM (highest dose often 32.7 µM), for inactives: at the highest dose activation (signal gain), usual class: activators; 1,300 tested, 7.8% active; AID 1963318; note: nearly all actives have a fitted effect of over 55% in size
FLuc SDR ATP: firefly luciferase binding stabilization, ATP added; shares compounds with FLuc inh-1; purified FLuc-C-HiBiT + ATP, HiBiT complementation luminescence; Potency, µM (series often up to 32.7 µM), without a hit: at the highest dose activation (gain of signal), hits mostly activators; 1,300 tested, 8.7% active;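 note: signal reports ligand binding via conformational change of the enzyme rather than luciferase catalysis; % of control where 0% means no effect; nearly all actives have a fitted effect of over 55% in size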
FLuc inh-2: blocks firefly luciferase enzymatic activity. Potency, µM (highest dose often 32.7 µM), for inactives: top-dose activity change, negative = inhibition, most hits filed as inhibitors. 1,300 tested, 42% active. purified FLuc-C-HiBiT enzyme, luciferin luminescence. shares compounds with FLuc inh-1; note: % is set by controls: 0 for no effect and ±100 for the full control effect; nearly all actives have a fitted effect of over 70% in size
* marks the source's active call; other numbers are inactive results; [ ] = remark or other dose. Unless noted, calls come from the whole dose curve; as a rule, active = well fitted curve in the direction sought with a large enough effect; inconclusive = small, poorly fitted or top-dose-only effect, or another doubt; inactive = no such curve, though single readings can be large; an effect the other way counts as inactive or inconclusive. Potency is the fitted concentration of half-maximal effect.

Screening Nc1nccc(-c2c(-c3ccc(F)cc3)ncn2C2CCNCC2)n1 returned FLuc SDR no ATP 15%, FLuc SDR ATP 8% and FLuc inh-2 3%.
`CCS(=O)(=O)c1ccccc1C(=O)Nc1ccc(-c2nc3ccccc3s2)cc1` gave FLuc SDR no ATP 19%, FLuc SDR ATP 8% and FLuc inh-2 -9%.
For CC(=O)N1CCNc2cc(-c3cccc(F)c3)ncc2C1 the results were FLuc SDR no ATP 21%[65.7 µM], FLuc SDR ATP 16%[65.7 µM] and FLuc inh-2 inconclusive.
For COc1ccc(-c2cc(=O)c3cc(OCC(=O)OC(C)C)ccc3o2)cc1 the results were FLuc SDR no ATP inconclusive, FLuc SDR ATP inconclusive and FLuc inh-2 3.9µM*.
`Cc1ncc2c(c1CNC(=O)c1ccccc1OC(F)F)CCNC2` gave FLuc inh-1 inactive, NPR1 antag 3%, 3T3 cytotox -23% and HEK cytotox -15%.
`Cc1cccc(CNC(=O)Cc2csc3ccccc23)c1` gave FLuc SDR no ATP 16%, FLuc SDR ATP 12% and FLuc inh-2 -17%.
`CCc1ccc(NC(=O)Nc2cccc(-c3nnc4n3CCCC4)c2)cc1` gave FLuc inh-1 inconclusive, NPR1 antag 1%, 3T3 cytotox inactive and HEK cytotox -2%.
`Cc1ccc(-n2ncc3c(N4CCCC(C)C4)ncnc32)c(C)c1` (centres undefined) gave FLuc SDR no ATP 29%, FLuc SDR ATP 20% and FLuc inh-2 11µM*.
Screening O=C(Nc1ccccc1)c1ccc2c(c1)OCCN(CCC(F)(F)F)C2 returned FLuc inh-1 inconclusive, NPR1 antag 8%[70.6 µM], 3T3 cytotox inconclusive and HEK cytotox inconclusive.
O=C(NCc1ccccc1F)c1ccc2oc(-c3cccnc3)nc2c1 was read as 3T3 cytotox -19% and HEK cytotox inconclusive.
Screening Cc1ncc2c(c1CNC(=O)c1cc(F)cc(Cl)c1)CCNC2 returned FLuc inh-1 inactive, NPR1 antag 0%, 3T3 cytotox -22% and HEK cytotox -4%.
For CC(NC(=O)c1cccc2c1CCN2C(=O)Nc1ccccc1)c1cccnc1 (centres undefined) the results were FLuc inh-1 6.3µM*, NPR1 antag -28%, 3T3 cytotox -21%, HEK cytotox inconclusive, FLuc SDR no ATP 18%, FLuc SDR ATP 3.1µM* and FLuc inh-2 1.8µM*.
Screening COc1ccc(F)c(-c2nc(Cn3cnc4ccccc43)c(C)o2)c1 returned FLuc inh-1 inactive, NPR1 antag inconclusive, 3T3 cytotox inconclusive and HEK cytotox inconclusive.
`Cc1nn(-c2ccccc2)c(C)c1Cc1nc(C(C)C)no1` gave FLuc inh-1 inactive, NPR1 antag 3%, 3T3 cytotox -19% and HEK cytotox -23%.
`O=C(COc1ccccc1[N+](=O)[O-])Nc1ccc(-c2nc3ccccc3s2)cc1` gave FLuc SDR no ATP 15%, FLuc SDR ATP 10% and FLuc inh-2 -6%.
O=C(c1ccccc1)N1CCC2(CC1)N=C(c1cccc(Br)c1)NO2 was read as FLuc inh-1 inactive, NPR1 antag -11%, 3T3 cytotox inconclusive and HEK cytotox inconclusive.
`CNC(=O)c1cc(C2CC2)nc2c1c(C1CCCN([S+](=O)([O-])C(C)C)C1)nn2C` (centres undefined) gave 3T3 cytotox -16% and HEK cytotox -18%.
Screening Cc1nc(N2CCC(NCCN3CCCOC3=O)CC2)c2ccsc2n1 returned FLuc inh-1 inactive, NPR1 antag 0%, 3T3 cytotox -15% and HEK cytotox -19%.
Screening O=C(NCCc1cccnc1)c1cccc2c1CCN2C(=O)Nc1ccc(F)cc1 returned FLuc inh-1 0.4µM*, NPR1 antag 11µM*, 3T3 cytotox -28%, HEK cytotox 45µM*, FLuc SDR no ATP 23%, FLuc SDR ATP 0.35µM* and FLuc inh-2 0.22µM*.
O=C(CN1C(=O)NC(c2ccc(Cl)cc2)C2=C1COC2=O)Nc1ccc2c(c1)OCO2 (centres undefined) was read as FLuc inh-1 inactive, NPR1 antag -10%, 3T3 cytotox inconclusive and HEK cytotox inconclusive.
For COc1ccc(C)cc1NC(=O)N1CCC(Oc2ncccc2C(=O)N(C)C)C1 (centres undefined) the results were FLuc inh-1 inactive, NPR1 antag -4%, 3T3 cytotox 2% and HEK cytotox 13%.
CCOP(=O)(Cc1ccc(-c2nc3ccccc3s2)cc1)OCC was read as FLuc SDR no ATP 17%, FLuc SDR ATP 15% and FLuc inh-2 inconclusive.
For COCCn1ncc(N2CCCC(CC(=O)NCc3ccc(F)cc3F)C2)cc1=O (centres undefined) the results were FLuc inh-1 inactive, NPR1 antag 2%, 3T3 cytotox -18% and HEK cytotox 2%.
Screening COc1cccc(C(=O)NCCn2ccn3nc(-c4ccc(C)c(C)c4)cc3c2=O)c1OC returned FLuc inh-1 5.6µM*, NPR1 antag -12%, 3T3 cytotox -23%, HEK cytotox inconclusive, FLuc SDR no ATP 23%, FLuc SDR ATP 17% and FLuc inh-2 7.9µM*.
`CCN1CC(C)(C)CN([S+](=O)([O-])c2ccc(C)cc2)CC1=O` gave 3T3 cytotox inconclusive and HEK cytotox -20%.
For O=C(Nc1ccc(F)cc1)C1CCN(C(=O)c2ncn3c2COC(c2ccccc2)C3)CC1 (centres undefined) the results were FLuc inh-1 1.6µM*, NPR1 antag inconclusive, 3T3 cytotox -31%, HEK cytotox -30%, FLuc SDR no ATP 9%, FLuc SDR ATP 1.1µM* and FLuc inh-2 1.8µM*.
Screening O=C(NCC1CN(Cc2cccnc2)CC12CN(c1ccccc1)C2)Nc1ccccc1 (centres undefined) returned FLuc inh-1 inactive, NPR1 antag 2%[70.6 µM], 3T3 cytotox -15%[138 µM] and HEK cytotox inconclusive.
For O=C(NCc1ccccc1)C1CCN(c2cc(C(F)(F)F)ncn2)CC1 the results were FLuc inh-1 inactive, NPR1 antag inconclusive, 3T3 cytotox inconclusive and HEK cytotox inconclusive.
`COc1ccccc1NC(=O)Cn1c(-c2cccc(Cl)c2)nc(C)c(CCO)c1=O` gave FLuc inh-1 inactive, NPR1 antag -3%, 3T3 cytotox -25% and HEK cytotox inconclusive.
`COc1ccc(NC(=O)C2CCN(C(=O)c3ncn4c3COC(c3ccccc3)C4)CC2)cc1` (centres undefined) gave FLuc inh-1 8.9µM*, NPR1 antag 1%, 3T3 cytotox inactive, HEK cytotox 8%, FLuc SDR no ATP 11%, FLuc SDR ATP inconclusive and FLuc inh-2 inconclusive.
